Assay outcomes from PubChem.
An excerpt weighted towards active compounds, which were near 1% of everything screened.
FadD28 FP inh – blocks FadD28 binding to the bisubstrate probe. inhibition, % at 12.5 µM. fluorescence polarization. hit rate 0.22% among 360,000; in the data active = inhibition above about 8.5%, passing the limit was not always enough
TcdB GH inh – blocks C. difficile toxin B glycohydrolase activity. hit rate 0.24% among 350,000. inhibition, % at 9.99 µM. TcdB glycohydrolase enzymatic assay, plate reader. P18177; in the data active = inhibition above about 10%
Target sequence (P18177 whole entry, looked up): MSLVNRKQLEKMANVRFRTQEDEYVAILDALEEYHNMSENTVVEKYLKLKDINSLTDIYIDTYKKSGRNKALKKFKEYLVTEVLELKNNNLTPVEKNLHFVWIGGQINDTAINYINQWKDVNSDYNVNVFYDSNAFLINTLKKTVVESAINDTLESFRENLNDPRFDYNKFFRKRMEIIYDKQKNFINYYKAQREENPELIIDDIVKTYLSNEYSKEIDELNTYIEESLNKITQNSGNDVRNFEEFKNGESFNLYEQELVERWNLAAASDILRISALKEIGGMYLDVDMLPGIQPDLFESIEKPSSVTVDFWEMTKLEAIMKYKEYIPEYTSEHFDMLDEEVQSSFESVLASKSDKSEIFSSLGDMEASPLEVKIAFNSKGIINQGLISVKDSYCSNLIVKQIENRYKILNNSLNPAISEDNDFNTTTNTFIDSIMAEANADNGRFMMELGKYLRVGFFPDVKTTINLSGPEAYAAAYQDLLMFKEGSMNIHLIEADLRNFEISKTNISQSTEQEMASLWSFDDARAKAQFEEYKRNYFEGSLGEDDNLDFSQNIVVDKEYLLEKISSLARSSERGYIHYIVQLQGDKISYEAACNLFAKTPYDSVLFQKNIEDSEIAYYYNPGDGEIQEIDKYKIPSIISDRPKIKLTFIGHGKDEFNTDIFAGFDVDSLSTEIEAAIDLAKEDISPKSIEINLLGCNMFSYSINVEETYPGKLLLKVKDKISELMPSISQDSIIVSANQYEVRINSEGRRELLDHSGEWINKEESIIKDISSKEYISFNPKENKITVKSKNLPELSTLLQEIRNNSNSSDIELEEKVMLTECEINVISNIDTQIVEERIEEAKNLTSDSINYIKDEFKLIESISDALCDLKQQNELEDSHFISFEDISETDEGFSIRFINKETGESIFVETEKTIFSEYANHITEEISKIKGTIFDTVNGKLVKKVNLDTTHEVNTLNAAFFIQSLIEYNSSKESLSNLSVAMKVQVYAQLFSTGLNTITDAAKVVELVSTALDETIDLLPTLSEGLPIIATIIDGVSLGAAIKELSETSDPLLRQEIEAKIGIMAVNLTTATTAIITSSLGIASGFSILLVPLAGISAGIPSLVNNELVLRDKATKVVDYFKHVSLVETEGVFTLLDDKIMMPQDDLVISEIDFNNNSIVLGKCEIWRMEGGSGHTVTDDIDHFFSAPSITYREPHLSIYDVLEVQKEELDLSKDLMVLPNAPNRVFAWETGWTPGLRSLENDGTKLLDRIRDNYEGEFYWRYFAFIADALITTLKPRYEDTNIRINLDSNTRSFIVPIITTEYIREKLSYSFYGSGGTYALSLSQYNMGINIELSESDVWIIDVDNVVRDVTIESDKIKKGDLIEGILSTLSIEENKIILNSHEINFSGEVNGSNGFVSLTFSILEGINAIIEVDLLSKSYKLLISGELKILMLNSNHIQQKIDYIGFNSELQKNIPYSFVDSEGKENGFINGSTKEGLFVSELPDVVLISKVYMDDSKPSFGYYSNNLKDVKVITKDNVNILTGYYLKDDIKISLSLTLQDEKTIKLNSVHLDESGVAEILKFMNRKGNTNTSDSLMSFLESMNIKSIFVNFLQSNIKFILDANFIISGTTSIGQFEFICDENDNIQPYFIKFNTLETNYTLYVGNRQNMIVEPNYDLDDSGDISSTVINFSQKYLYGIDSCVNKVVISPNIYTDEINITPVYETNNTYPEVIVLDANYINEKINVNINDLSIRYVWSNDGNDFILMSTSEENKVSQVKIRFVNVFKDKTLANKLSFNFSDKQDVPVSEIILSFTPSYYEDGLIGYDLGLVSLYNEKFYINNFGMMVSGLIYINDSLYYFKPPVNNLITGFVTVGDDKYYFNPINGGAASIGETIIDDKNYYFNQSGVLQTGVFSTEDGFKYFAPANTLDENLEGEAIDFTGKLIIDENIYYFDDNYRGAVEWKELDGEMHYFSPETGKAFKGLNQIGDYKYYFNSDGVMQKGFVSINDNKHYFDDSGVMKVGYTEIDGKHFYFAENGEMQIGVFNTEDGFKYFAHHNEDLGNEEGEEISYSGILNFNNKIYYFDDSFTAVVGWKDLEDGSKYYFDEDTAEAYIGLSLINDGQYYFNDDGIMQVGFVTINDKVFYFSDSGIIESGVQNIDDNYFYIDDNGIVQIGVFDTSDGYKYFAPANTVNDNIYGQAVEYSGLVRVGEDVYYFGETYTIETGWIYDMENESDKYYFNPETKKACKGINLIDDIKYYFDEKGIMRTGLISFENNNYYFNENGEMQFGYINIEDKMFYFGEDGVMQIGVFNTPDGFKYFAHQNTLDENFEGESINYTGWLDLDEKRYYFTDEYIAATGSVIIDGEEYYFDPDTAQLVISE
Mtb hypoxia rep – Mtb hypoxia fluorescent reporter inhibition; M. tuberculosis hypoxia-regulated fluorescent reporter, fluorescence; fluorescence inhibition, % (concentration not given with the values); hit rate 0.1% among 300,000; in the data active = fluorescence inhibition mostly above about 23%, no sharp cut-off; inactive = mostly below about 17%
SSB-PriA inh – inhibitors of Klebsiella pneumoniae PriA binding to SSB C-terminal tail | AlphaScreen SSBct-PriA binding, biotinylated peptide | inhibition, % at 33 µM | hit rate 0.6% among 430,000 | AID 1272365; in the data active = inhibition mostly above about 37%, no sharp cut-off; inactive = mostly below about 20%;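 note: plate controls were negative control peptide for no effect and reference peptide for full effect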
PrP 5UTR inh – suppresses PrP 5' UTR mRNA reporter expression | cell-based PrP 5' UTR mRNA reporter, plate reader | inhibition, % (test concentration not listed) | hit rate 0.35% among 340,000 | AID 488862; in the data active = inhibition above about 52%; note: 0 = median of the neutral control wells
BioA inh – inhibitors of Mycobacterium tuberculosis BioA enzyme. purified M. tuberculosis BioA enzyme, plate reader. hit rate 0.096% among 360,000. inhibition, % at 9.99 µM; in the data active = inhibition above about 40%
* hit, by the source's call; i = inactive; . = not tested or not shown; ! = not confirmed by another sample.

SMILES	FadD28 FP inh	TcdB GH inh	Mtb hypoxia rep	SSB-PriA inh	PrP 5UTR inh	BioA inh
C1CN2CN3CCN(CN1C3)C2	.	.	.	80*	.	.
O=C(CNC(=O)c1ccco1)OCc1cccc(Cl)c1	-2	.	-1	-9	-9	.
O=C(Cc1ccccc1)NNc1ccc2ccccc2c1	0	1	.	-4	-32	.
C/C=C/c1ccc2c(c1)O[C@@H](CN(C)C(=O)CN1CCOCC1)[C@H](C)CN([C@@H](C)CO)S2(=O)=O	.	1	.	.	.	3
CCOc1ccc(NC(=S)NCc2ccc3[nH]c(C)cc3c2)cc1	-2	1	.	4	-18	-1
Cc1ccc(Nc2ccc(S(=O)(=O)N3CCOCC3)cc2[N+](=O)[O-])c(C)c1	0	.	10	51*	-9	0
COc1ccc(-c2ccc3c(c2)[C@@H]2[C@@H](CCN2S(=O)(=O)c2ccc(OC)cc2)[C@H](CO)N3)cc1	.	.	.	.	.	-2
COc1ccc(N2CC(C(=O)N3CCN(c4ccccc4F)CC3)CC2=O)cc1 (stereo unspecified)	0	0	-1	-1	-15	-1
Cc1cc(C(F)(F)F)nc(CCNC(=O)Nc2ccc3c(c2)OCO3)n1	.	.	.	44*	.	.
CCCCCNC(=O)c1ccc2c(=O)[nH]c3c(C(=O)NCC4CCCO4)sc(=S)n3c2c1 (stereo unspecified)	17*	.	-73	-3	-12	1
COc1ccc(OCC2c3cc(OC)c(OC)cc3CCN2C(=O)Nc2ccc(Cl)cc2)cc1 (stereo unspecified)	.	.	.	7	.	.
O=C(Nc1nc(-c2ccccn2)cs1)c1ccc([N+](=O)[O-])cc1	.	.	.	102*	.	.
CCCCn1c(C)nc2c(=O)n(C)c(=O)[nH]c21	-4	.	-6	-8	-27	i
CCCCn1c(NC(=O)c2ccccc2)c(S(=O)(=O)c2ccc(C)cc2)c2nc3ccccc3nc21	.	.	.	54*	.	.
O=S(=O)(NCC1CCCN1c1ccccc1)c1ccc(OC(F)(F)F)cc1 (stereo unspecified)	.	.	.	18	.	.
CCCn1c(C)cc(C(=O)COc2ccc(C)nc2[N+](=O)[O-])c1C	-3	1	5	10	-10	11
N#Cc1nc(COc2ccc(Br)cc2)oc1N1CCCCCC1	-1	0	.	24	1	-5
CC1=Nc2cc(C(=O)NCC3CCCO3)ccc2Sc2ccc(C)cc21 (stereo unspecified)	-1	0	1	-16	-35	-3
Fc1ccc(NC(=S)N2CCN(C/C=C/c3ccccc3)CC2)c(F)c1	-3	1	16	9	-3	.
N=C(N)c1ccc(N=Nc2c(O)ccc3c2[nH]c2ccccc23)cc1	1	14*	.	82*	-15	.
COc1ccc(Cl)cc1C(=O)Nn1c(-c2cccs2)nc2ccccc2c1=O	12*	1	-1	-13	-49	.
CCOC(=O)C1CCN(Cc2ccc(O)c3ncccc23)CC1	-1	.	10	94*	-3	-1
COC(=O)C[C@H]1CC[C@@H]2[C@H](COc3ccc(NC(=O)C4CCOCC4)cc3C(=O)N2C)O1	.	1	.	.	.	1
Cc1nn(Cc2ccc(C(=O)N3CCCC3)o2)c(C)c1[N+](=O)[O-]	1	3	-3	4	-6	0
O=C(CCS(=O)(=O)c1ccccc1)Nc1nc(-c2ccccn2)cs1	-4	1	-6	34	-9	0
SMILES	FadD28 FP inh	TcdB GH inh	Mtb hypoxia rep	SSB-PriA inh	PrP 5UTR inh	BioA inh
CCOc1cc(C(=O)NCc2ccc(F)cc2)ccc1OCC(=O)N1CCCCC1	0	1	-1	1	-29	0
Cc1onc(-c2ccccc2)c1C(=O)NC(=S)NNC(=O)c1ccccc1O	0	0	-1	64*	8	.
CN1CCN(C(=O)C[C@H]2C[C@@H]3c4cc(NC(=O)c5cccnc5)ccc4O[C@@H]3[C@H](CO)O2)CC1	.	.	.	.	.	3
CC1(C)C(/C=C/C=C/C=C/C=C2\N(CCCCS(=O)(=O)O)c3ccc4ccccc4c3C2(C)C)=[N+](CCCCS(=O)(=O)[O-])c2ccc3ccccc3c21	12*	.	.	75*	-7	0
Cc1ccc(Cl)cc1NC(=O)C1CC(=O)Nc2ncnn21 (stereo unspecified)	1	1	14	3	-16	2
COc1ccc(C)cc1NC(=O)CSc1ccccn1	.	.	.	56*	.	.
O=C(Nc1ccc(CN2CCN(c3ccccn3)CC2)cc1)Nc1ccc2c(c1)OCO2	.	.	.	50*	.	.
CCOc1ccc(OCC(=O)N2CCN(c3nccn3-c3ccc(C)cc3)CC2)cc1	.	.	.	60*	.	.
COc1cccc(CNCCc2c[nH]c3ccccc23)c1OCc1ccccc1	-2	1	2	45*	-3	.
CC(CCC(C)C(C)(C)C)[C@@H]1CC[C@H]2C3C[C@H](OS(O)(=S)=S)[C@H]4C[C@H](OS(O)(=S)=S)[C@@H](OS(O)(=S)=S)C[C@]4(C)[C@H]3CC[C@]12C (stereo partly specified) (tested in a mixture with another compound)	65*	.	.	.	-20	23
O=C(c1c[nH]c2ccccc12)N1CC(S(=O)(=O)c2ccc(F)cc2)C1	.	.	.	-13	.	.
Cc1cccc(C)c1NC(=O)C1=C(O)c2ccccc2N(C)S1(=O)=O	0	.	-3	-11	9	-1
CCCCn1c(N)c(N(CCOC)C(=O)c2cnc(C)cn2)c(=O)[nH]c1=O	-2	1	10	0	-11	-1
Oc1ccc(N=Nc2ccccc2-c2nn[nH]n2)c(O)c1	22*	-48	19	-3	-24	6
CC(=O)N1CCc2c(sc(NC(=O)Cc3ccc(F)cc3)c2C#N)C1	-2	1	-5	60*	8	-3
O=C(CSc1ccc2nnc(-c3ccc(F)cc3)n2n1)N1CCOCC1	-2	24*	7	-3	-40	4
O=c1c2ccccc2nc(/C=C/c2ccc(O)cc2)n1-c1ccccc1O	-4	12*	-1	-6	-20	-1
COc1ccc(/C=C2/SC(=S)N(CCC(=O)O)C2=O)cc1	0	.	5	-6	63*	-1
Cc1c(N=C2SC(CC(=O)Nc3ccccc3)C(=O)N2CCN2CCOCC2)c(=O)n(-c2ccccc2)n1C (stereo unspecified)	-3	2	-1	-18	-9	.
N#Cc1nc(-c2ccco2)oc1N1CCN(c2ccccc2)CC1	0	.	14	38*	-12	6
CN1CCN(CCCN2c3ccccc3Sc3ccc(Cl)cc32)CC1	8.2*	-1	25	37	12	4
O=C(Nc1nc(-c2ccccn2)cs1)c1cc(Cl)ccc1Cl	.	.	.	86*	.	.
COc1ccc2sc(N(Cc3ccccc3)C(=O)c3ccc(S(=O)(=O)N(C)C)cc3)nc2c1	.	.	.	-10	.	.
Cc1nn2c(COc3ccc(NC(=O)c4ccccc4)cc3)nnc2c2ccccc12	1	1	0	-3	-20	-1
O=C(O)CCN1C(=O)/C(=C\c2ccc(-c3nc4ccccc4s3)o2)SC1=S	20*	.	.	0	-22	-2
SMILES	FadD28 FP inh	TcdB GH inh	Mtb hypoxia rep	SSB-PriA inh	PrP 5UTR inh	BioA inh
CCN(C(=O)COC(=O)c1nc(Cl)ccc1Cl)c1c(N)n(Cc2ccccc2)c(=O)[nH]c1=O	-2	1	30*	9	-12	0
CC[C@]12c3[nH]c4cc(CCC(=O)N(C)C)ccc4c3CCN1C(=O)[C@@H](CC(=O)NCCc1ccccn1)C[C@@H]2C(=O)N1CCN(C(=O)c2ccco2)CC1	-1	0	-7	-4	-8	-1
COc1ccc(CNCc2ccc3c(c2)OCO3)cc1Br	0	1	15	9	-3	1
Brc1ccc(CSc2nccn2-c2ccccc2)cc1	-5	.	.	59*	-11	0
Cc1ccc2nc(N(CCCN(C)C)C(=O)c3cc(-c4cccs4)nc4ccccc34)sc2c1	-2	0	24	44*	7	-2
CCN(CC)c1ccc(/C=C2\C(=O)N(c3nnc(C)c(=O)[nH]3)N=C2C)cc1	-3	3	14	78*	-5	1
O=C1C(=O)C(Cl)=C(Cl)C(Cl)=C1Cl	11*	.	.	.	.	-1
Cc1ccccc1Nc1ccc(S(=O)(=O)N2CCOCC2)cc1[N+](=O)[O-]	-1	0	1	-5	3	.
